Common to all, as to assay: NCI-60 one-dose screen, 48 h (100 = growth as untreated, 0 = no growth, -100 = all killed)
Common to all, as to settings: 10 µM unless noted

Test [1] relates to T-47D breast.
Test [2] has as its system BT-549 breast.
For test [3], the system named is MDA-MB-435 melanoma.
The test system of test [4] is SW-620 colon.
Test [5] relates to MCF7 breast.
The subject of test [6] is HCT-116 colon.
Test [7] relates to HCC-2998 colon.
Test [8] relates to KM12 colon.

Each structure is given as a SMILES string. “And” between values parts separate entries of the source, which are not always exact repeats. Identical values can stand only once. Compounds without any hit were thinned out: in the full panel of roughly 83,000, 20% have a hit.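 Growth was measured after 48 h exposure to one concentration of compound in 96-well plates. Values under 10 count as active.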 More than one record can exist for a structure, and the calls need not agree. The source made the active and inactive calls.

Turning to `Cc1n[nH]c(=O)n(/N=C\c2c[nH]c3ccccc23)c1=O`, the growth was 102% (inactive) in test [1]; 117% (inactive) in test [2]; 107% (inactive) in test [3]; 106% (inactive) in test [4]; 91.1% (inactive) in test [5]; 113% (inactive) in test [6]. For the same molecule, the values for the growth in test [7] and in test [8] were 108% (inactive) and 105% (inactive), respectively.
`C[N+](C)(C)CN1C(=O)c2ccccc2C1=O`: the growth was 96.5% (inactive) in test [1]; 98.6% (inactive) in test [2]; 97.6% (inactive) in test [3]; 107% (inactive) in test [4]; 92.7% (inactive) in test [5]; 104% (inactive) in test [6]. Besides, the growth in test [7] is 108% (inactive); in test [8] it was 111% (inactive).
As to `Cc1nn(-c2ccc(Cl)cc2)c2ncnc(N/N=C/c3ccccc3O)c12`, the growth in test [1] is 13.3% (inactive) and 23.8% (inactive); in test [2], 36% (inactive) and 36.4% (inactive); in test [3], 27.3% (inactive) and 23.7% (inactive); in test [4] it was 35.1% (inactive) and 31.5% (inactive); in test [5] it was 8.28% (active) and 12.1% (inactive); in test [6] it was 26.7% (inactive) and 21.6% (inactive). The growth in test [7] is 31% (inactive) and 39.7% (inactive); in test [8] it was 28.4% (inactive) and 22.2% (inactive).
As to `CC(C)Cc1ccc(C(C)C(=O)NCc2ccc(Cn3c(=O)sn(CCCCl)c3=O)cc2)cc1` (configuration not stated), the growth in test [1] was 57% (inactive) and -46.4% (active); in test [2], 92.3% (inactive) and -67.8% (active); in test [3] it was 101% (inactive) and -83.6% (active); in test [4], 87.3% (inactive) and -72.3% (active); in test [5], 57.3% (inactive) and -31.3% (active); in test [6] it was 92.4% (inactive) and -65.6% (active). The growth is 95.7% (inactive) and -44.7% (active) in test [7]; 95% (inactive) and 4.78% (active) in test [8].
For `O=C(Oc1cccc(OC(=O)c2ccccc2)c1)c1ccccc1`, the growth in test [1] was 102% (inactive); in test [2] it was 112% (inactive) and 90.8% (inactive); in test [3] it was 113% (inactive) and 99.8% (inactive); in test [4], 85.8% (inactive) and 103% (inactive); in test [5], 78.7% (inactive) and 107% (inactive); in test [6], 89.2% (inactive) and 93.9% (inactive). Also, the growth was 96.3% (inactive) and 102% (inactive) in test [7]; 87.9% (inactive) in test [8].
For the molecule `C/C(=N\NC(=O)c1ccncc1)c1ccccc1O`, the growth in test [1] is 30.8% (inactive) and 24.3% (inactive); in test [2], 52% (inactive) and 20.7% (inactive); in test [3] it was 50.5% (inactive) and 57.5% (inactive); in test [4], 34.2% (inactive) and 42.3% (inactive); in test [5], 13.2% (inactive) and 13.4% (inactive); in test [6], 5.77% (active) and 2.15% (active). Further, the growth in test [7] was 25% (inactive) and 32.1% (inactive); in test [8], 31.9% (inactive) and 34.4% (inactive).
Turning to `O=[N+]([O-])c1ccc(N/N=C\c2cc(Br)ccc2O)nc1`, the growth is 16% (inactive) and 33% (inactive) in test [1]; 25.6% (inactive) in test [2]; 29.3% (inactive) and 25.2% (inactive) in test [3]; 27.3% (inactive) and 34.3% (inactive) in test [4]; 13.4% (inactive) and 13.6% (inactive) in test [5]; 10.1% (inactive) and 15.2% (inactive) in test [6]. Besides, the growth is 23.2% (inactive) and 23% (inactive) in test [7]; 32.5% (inactive) and 24% (inactive) in test [8].
Turning to `NC(=S)NS(=O)(=O)c1ccc(N)cc1`, the growth in test [1] is 108% (inactive); in test [2], 128% (inactive); in test [3], 104% (inactive); in test [4] it was 110% (inactive); in test [5], 101% (inactive); in test [6] it was 101% (inactive). The growth in test [7] was 106% (inactive); in test [8] it was 110% (inactive).
With `COc1cc2nc(N3CCN(C(=O)C4COc5ccccc5O4)CC3)nc(N)c2cc1OC` (configuration not stated), the growth in test [1] was 91.2% (inactive) and 93.6% (inactive) and 96% (inactive); in test [2], 86.9% (inactive) and 96.6% (inactive) and 105% (inactive); in test [3], 96.5% (inactive) and 90.2% (inactive) and 92.2% (inactive); in test [4], 92% (inactive) and 97.7% (inactive) and 109% (inactive); in test [5], 91.7% (inactive) and 95.2% (inactive) and 101% (inactive); in test [6], 105% (inactive) and 79.8% (inactive) and 104% (inactive). Also, the growth was 102% (inactive) and 105% (inactive) and 108% (inactive) in test [7]; 103% (inactive) and 99.6% (inactive) and 102% (inactive) in test [8].
On to `CCCCCN(CCCCC)CC(O)c1cc2c(c3ccccc13)CCCC2` (configuration not stated), for which the growth in test [1] was 51.1% (inactive) and 54.1% (inactive); in test [2], 88.8% (inactive) and 59.8% (inactive); in test [3] it was 83.4% (inactive) and 69.8% (inactive); in test [4], 28.9% (inactive) and 30.4% (inactive); in test [5] it was 44.8% (inactive) and 23.5% (inactive); in test [6], 20.2% (inactive) and 17.9% (inactive). The growth in test [7] is 13.1% (inactive); in test [8], 50.5% (inactive) and 35.3% (inactive).
Take `Oc1c(Cl)cc(Cl)cc1Sc1cc(Cl)cc(Cl)c1O`: the growth in test [1] is 77.4% (inactive) and 52.2% (inactive) and 80.7% (inactive); in test [2] it was 32.1% (inactive) and 77% (inactive); in test [3] it was 51% (inactive) and 26.6% (inactive) and 92.5% (inactive); in test [4], 15.7% (inactive) and 26.6% (inactive) and 83% (inactive); in test [5] it was 73.1% (inactive) and 5.37% (active) and 69.8% (inactive); in test [6], 18.7% (inactive) and 11.8% (inactive) and 76.7% (inactive). In addition, the growth in test [7] was 50% (inactive) and 23.1% (inactive) and 86% (inactive); in test [8], 46.7% (inactive) and 21% (inactive) and 80.2% (inactive).
`CC12CCC(CC1)C(C)(C)O2`: the growth in test [1] was 97.9% (inactive); in test [2], 98.9% (inactive); in test [3] it was 100% (inactive); in test [4] it was 104% (inactive); in test [5], 98.7% (inactive); in test [6] it was 112% (inactive). Moreover, the results for the growth in test [7] and in test [8] were 107% (inactive) and 109% (inactive), respectively.
For the molecule `CC(=O)Nc1cc(S(=O)(=O)O)cc2cc(S(=O)(=O)O)c(N=Nc3ccccc3)c(O)c12`, the growth in test [1] is 109% (inactive) and 85.9% (inactive); in test [2], 107% (inactive) and 117% (inactive); in test [3], 108% (inactive) and 112% (inactive); in test [4], 104% (inactive) and 102% (inactive); in test [5] it was 102% (inactive) and 91.9% (inactive); in test [6] it was 93.2% (inactive) and 123% (inactive). For the same molecule, the growth in test [7] was 99.6% (inactive) and 99.1% (inactive); in test [8] it was 107% (inactive) and 106% (inactive).
In the case of `Cc1cc(=O)[nH]c(O)c1C#N`, the growth in test [1] was 97.2% (inactive) and 91% (inactive); in test [2], 100% (inactive) and 103% (inactive); in test [3], 101% (inactive) and 103% (inactive); in test [4] it was 102% (inactive) and 106% (inactive); in test [5], 97.3% (inactive) and 103% (inactive); in test [6], 100% (inactive) and 96.2% (inactive). Besides, the growth is 101% (inactive) and 100% (inactive) in test [7]; 108% (inactive) and 116% (inactive) in test [8].
As to `CC1=C(/C=C/C(C)=C/C=C/C(C)=C/C=N/NC(=S)NC(=S)N/N=C/C=C(C)/C=C/C=C(C)/C=C/C2=C(C)CCCC2(C)C)C(C)(C)CCC1`, the growth in test [1] is -5.98% (active); in test [2] it was -24.7% (active) and 5.7% (active); in test [3] it was -47.1% (active) and -61.9% (active); in test [4], -73.9% (active) and -83.4% (active); in test [5], 16.8% (inactive) and 9.28% (active); in test [6], 6.1% (active) and -84% (active). The growth in test [7] was 57.1% (inactive) and 12.3% (inactive); in test [8] it was -8.44% (active) and -50.7% (active).
For the molecule `CCOC(=O)C(C(=O)OCC)C(c1ccccc1)N1CCN(c2ccccc2)CC1` (configuration not stated), the growth in test [1] is 108% (inactive) and 98.7% (inactive); in test [2] it was 103% (inactive) and 104% (inactive); in test [3], 102% (inactive) and 100% (inactive); in test [4], 113% (inactive) and 111% (inactive); in test [5], 97.8% (inactive) and 97.5% (inactive); in test [6], 98.3% (inactive) and 99.3% (inactive). Moreover, the growth in test [7] was 114% (inactive) and 111% (inactive); in test [8] it was 111% (inactive) and 98.6% (inactive).
`Nc1ccccc1SC1CC(=O)N(c2cccc3ccccc23)C1=O` (configuration not stated): the growth in test [1] was 90.4% (inactive); in test [2], 102% (inactive); in test [3], 88.7% (inactive); in test [4], 94.4% (inactive); in test [5], 88.2% (inactive); in test [6], 89.4% (inactive). Further, the growth in test [7] was 100% (inactive); in test [8], 101% (inactive).
For `O=C1OC2(c3ccccc31)c1ccc(O)c(O)c1Oc1c2ccc(O)c1O`, the growth in test [1] was 106% (inactive) and 99.5% (inactive); in test [2], 118% (inactive); in test [3] it was 112% (inactive) and 130% (inactive); in test [4], 105% (inactive) and 113% (inactive); in test [5] it was 109% (inactive) and 105% (inactive); in test [6], 110% (inactive) and 102% (inactive). Besides, the growth in test [7] is 104% (inactive) and 109% (inactive); in test [8], 104% (inactive) and 113% (inactive).
Regarding `NC(=S)N/N=C(\c1ccc(Br)cc1)C1CC1`, the growth in test [1] was 70.1% (inactive) and 36.2% (inactive); in test [2], 99.6% (inactive) and 106% (inactive); in test [3], 92% (inactive) and 91.9% (inactive); in test [4] it was 79.7% (inactive) and 71.1% (inactive); in test [5], 24.4% (inactive) and 20.6% (inactive); in test [6], 7.26% (active) and 2.42% (active). Besides, the growth in test [7] was 97.2% (inactive) and 93.9% (inactive); in test [8], 101% (inactive) and 108% (inactive).
